Compound activity (PubChem)
SW480 rereplic: DNA re-replication induction in SW480 cells. hit rate 1.8% among 340,000. Potency, µM (titrated, usually from 46.1 µM), for inactives: top-dose re-replication activation, actives largely listed as activators. SW480 DNA re-replication, Hoechst DNA content imaging, 48 h. AID 624297; further: potency means the concentration at half of the fitted maximal effect; % of control where 0% means no effect; nearly all actives have a fitted effect of over 55% in size
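Readout is total intensity of Hoechst-stained nuclei, excited at 405 nm and collected at 500-530 nm. Compound treatment lasted 48 hr at 37 C in 5% CO2 before staining.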
MCF10A rereplic: DNA re-replication induction in MCF 10a cells. MCF 10A DNA re-replication, Hoechst nuclear intensity, 48 h. Potency, µM (series often up to 46.1 µM), without a hit: top-dose activity, positive = re-replication, actives largely listed as activators. hit rate 2.9% among 350,000. AID 624296; further: potency means the concentration at half of the fitted maximal effect; % of control where 0% means no effect; nearly all actives have a fitted effect of over 50% in size
IL-1B inflam inh: blocks inflammasome-driven IL-1 beta release. THP-1 LPS/ATP IL-1B secretion, AlphaLISA, 16 h; hits give low values. activity change, % at 57.5 µM. hit rate 4.7% among 360,000. AID 743279; in the data active means activity change below about -50%; inconclusive means mostly about -30% to -49%; further: on the % scale 0 is the no-effect control and ±100 the full control effect
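THP-1 cells pretreated 1 hr with compounds (up to 57.5 uM final), then stimulated with LPS (250 ng/mL final) plus ATP (1.25 mM final); secreted IL-1B measured by AlphaLISA after 16 hr, decreased signal indicating inhibition.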
KB-3-1 tox: kills parental KB-3-1 adenocarcinoma cells | KB-3-1 viability, CellTiter-Glo ATP luminescence, 72 h | Potency, µM (titrated, usually from 46.1 µM), hits mostly cytotoxic | hit rate 1.4% among 400,000; further: potency means the concentration at half of the fitted maximal effect; on the % scale 0 is the no-effect control and ±100 the full control effect; nearly all actives have a fitted effect of over 60% in size
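Cells are dispensed, compounds pinned in, plates held at 37 °C for 72 h, then CellTiter-Glo is added and luminescence read after 10 minutes. Cell line: parental KB-3-1 in phenol-red-free DMEM, 10% FBS.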
KB-V1 cytotox: KB-V1 MDR subline cytotoxicity | KB-V1 MDR cells viability, CellTiter-Glo, 72 h | Potency, µM (highest dose often 46.1 µM), hits mostly cytotoxic | hit rate 3.4% among 400,000 | AID 1347076; further: potency means the concentration at half of the fitted maximal effect; on the % scale 0 is the no-effect control and ±100 the full control effect; nearly all actives have a fitted effect of over 60% in size
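Cells of the MDR subline KB-V1 are plated, dosed with compound at multiple concentrations, and incubated 72 h at 37 degrees C; CellTiter-Glo is then added and luminescence read after 10 min.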
Starred values were filed as active, the others as inactive; i = inactive; ? = inconclusive; . = not tested or not shown; ! = repeats disagree. Hits are enriched below; roughly 9.9% of the tested compounds scored in any of these assays. Unless noted, the call rests on the fitted dose curve; in most records, active means well fitted curve in the direction sought with a large enough effect; inconclusive means small, poorly fitted or top-dose-only effect, or another doubt; inactive means no such curve, though single readings can be large; an effect the other way counts as inactive or inconclusive.

SMILES	SW480 rereplic	MCF10A rereplic	IL-1B inflam inh	KB-3-1 tox	KB-V1 cytotox
C=CCn1c(O)c(/C=C2\C=NN=C2c2ccccc2)sc1=S	9.6%	?	-58.8*	i	i
O=C(CSc1nc(=O)n(Cc2ccco2)c2c1CCC2)NCc1ccccc1Cl	.	.	.	i	i
CC1CCN(c2nn3c(=O)c(C(=O)NC(C)C)cnc3s2)CC1	.	.	.	i	i
C=CCSc1nc2sc3c(c2c(=O)[nH]1)CCC3	-3.8%	14.8%	-8.7	i	i
Cc1cc(C)c(S(=O)(=O)NNC(=O)C2CCN(Cc3ccccc3)CC2)c(C)c1	7.5%	10.9%	-0.5	i	i
Cn1c(=O)c2c(nc(NCc3ccccc3)n2Cc2ccccc2)n(C)c1=O	.	.	.	i	i
CCOC(=O)C1CCCN(C(=O)c2ccc3c(c2)C(C)(C)CCC3(C)C)CC1 (stereo unspecified)	.	.	30.3	i	i
CCOc1ccc2nc(NC(=O)Cn3[nH]c(=O)c4ccccc4c3=O)sc2c1	122.8%	20.6µM*	58.0	?	i
COc1cccc(-c2cnc3c(NC=O)cc(-c4ccc(N(C)C)cc4)cn23)c1	.	.	19.5	?	?
O=C(NCC(c1ccco1)N1CCN(c2ccc(F)cc2)CC1)C(=O)NC1CCCC1 (stereo unspecified)	-39.8%	1.8%	-1.6	i	i
O=C(CSCc1ccccc1)N/N=C/c1ccc(OCC(=O)N2CCCCC2)cc1	-11.8%	24.8%	0.0	i	20.6µM*
O=[N+]([O-])c1ccc2c(c1)Cc1cc(F)ccc1-2	-2.3%	-28.5%	-21.3	i	?
CCOC(=O)Cc1csc(NC(=O)c2csc(C)c2)n1	-1.9%	3.9%	-3.6	i	16.4µM*
O=[N+]([O-])c1cccc(N=Nc2ccc(O)cc2O)c1	13µM*	?	-67.6*	?	i
CCN(CC)S(=O)(=O)c1cc(NC(=O)CNc2cccc(S(=O)(=O)N3CCCC3)c2)ccc1C	-1.6%	26.1%	?	2.91µM*	20.6µM*
Clc1ccc(CN=C2Nc3ccccc3CS2)cc1	11.2%	?	-17.5	i	?
Cc1cc(N/N=C/c2ccccc2)nc(NCc2ccccc2)n1	?	?	-4.2	i	13µM*
CCCCc1nc(NCCNC(=O)c2ccco2)c(C#N)c2c1CSC(C)(C)C2	?	?	-5.0	i	2.31µM*
CC(=O)Nc1ccc(-c2csc(N/N=C(/C)c3ccccc3)n2)cc1	-2.3%	10.8%	-70.4*	i	i
Cc1ccccc1C(=O)Nc1cccc(NC(=O)c2ccc(F)cc2)c1	-9.1%	3.0%	-50.3*	i	i
Cc1cc(C)n(CCCN2CCC(C(=O)Nc3cccc(-c4cccc(F)c4)c3)CC2)n1	?	?	-65.4*	.	.
O=C(Nc1ccccn1)Nc1ccccc1Cl	1.8%	-2.8%	4.0	i	i
NC(N)=NS(=O)(=O)c1ccc(NC(=S)NC(=O)Cc2ccc(Cl)cc2)cc1	-4.1%	-2.2%	29.7	i	i
CCN(CC)C(=O)CSc1ncnc2c(-c3cccs3)nsc12	0.9%	27.0%	-60.1*	i	i
CCCCOCCCNC(=O)C[C@@H]1C[C@@]2(C(=O)OCC)CCCC=C2N(Cc2ccc3c(c2)OCO3)C1=O	.	.	0.0	i	?
Cc1cccc(NC(=O)/C=C/c2ccc(Cl)cc2)n1	.	0.2%	-2.9	i	16.4µM*
CN1CCN(c2ccc(S(=O)(=O)N3CCOCC3)cc2NC(=O)COc2ccc(C#N)cc2)CC1	-3.7%	12.3%	?	i	i
Cc1ccc(C)c(C(=O)Cn2ncc(Cl)c(Cl)c2=O)c1	?	4.61µM*	-103.7*	?	?
O=C(CSc1nc(=O)n(Cc2ccco2)c2c1CCC2)Nc1cccc(F)c1	.	.	.	i	i
CC(=O)N1c2ccc(S(=O)(=O)N3CCCC3)cc2CC1C(=O)NC(C)C (stereo unspecified)	-0.9%	-11.0%	12.1	i	i
